The values that follow come from PubChem BioAssay AID1016 (Sanford-Burnham Center for Chemical Genomics, 2008).

Each structure is given as a SMILES string. Among all 200,000 compounds or so, about 330 (0.17%) were called active. This excerpt belongs to a sample that is enriched for actives. A number with no mark means an inactive call.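 The calls were made as follows: active = activation factor of 2 or more at 20 µM, a signal rise over negative controls twice the positive control's; inactive = the rest.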

For the assay, the system named is alkaline phosphatase, intestinal [Bos taurus]. Nature of the assay: bovine intestinal alkaline phosphatase activators, primary screen, biochemical, bovine IAP, CDP-star luminescence (AID 1016). The note with it: purified bovine IAP, 30 min, at 20 µM, stronger effect = higher value, fold of DMSO-control signal, blank-subtracted.
With `Cc1ccc(C(=O)NC(=S)NCc2cccnc2)cc1`, the activation factor was 1.

For the compound `CCc1ccc(Nc2nnc(SCC(=O)c3ccc4c(c3)NC(=O)CO4)s2)cc1`, the activation factor was 1.2.

Regarding `O=C(COC(=O)c1cc([N+](=O)[O-])ccc1NCc1ccccc1)NC1CCCCC1`, the activation factor was 1.

For the compound `COc1cccc(C(=O)Nc2cc3c(cc2Br)OCCCO3)c1`, the activation factor was 1.1.

In the case of `Cc1ccc(S(=O)(=O)/N=C(/Nc2ccc3[nH]c(=O)[nH]c3c2)c2ccccc2)cc1`, the activation factor is 0.9.

Consider `S=C(NCc1cccnc1)Nc1ccc(Cl)cc1Cl`, for which the activation factor was 0.9.

As to `N#C/C(=C/c1cccc([N+](=O)[O-])c1)c1nnc2n1CCCCC2`, the activation factor is 0.5.

`Cc1ccc(Sc2ccncc2S(N)(=O)=O)cc1`: the activation factor was 0.5.

For `O=C(Nc1cc(S(=O)(=O)N2CCOCC2)ccc1Cl)c1cc(=O)c2ccccc2o1`, the activation factor is 1.3.

Turning to `C1=C(CCNc2ncnc3c2cnn3-c2ccccc2)CCCC1`, the activation factor was 0.9.

On to `Cc1cc2ccccn2c1C(=O)c1cccc(S(=O)(=O)N2CCOCC2)c1`, for which the activation factor is 1.

Consider `O=C(Nc1ccc2c(c1)C(=O)OC2)Nc1cccc2ccccc12`, for which the activation factor is 1.1.

In the case of `O=C(OCC(=O)c1c[nH]c2ccccc12)c1cccc(O)c1`, the activation factor was 1.2.

As to `CCOc1cc(N2CCOCC2)c(OCC)cc1NC(=O)C1=NN(c2cccc(C)c2)C(=O)CC1`, the activation factor was 0.9.

As to `CCn1c(C(C)C)n[nH]c1=S`, the activation factor was 0.9.

For `COc1ccc(S(=O)(=O)N(C)CC(=O)N2CCCC2)cc1Cl`, the activation factor is 1.

As to `O=C(NCc1ccccc1Cl)C1CCN(S(=O)(=O)N2CCOCC2)CC1`, the activation factor is 1.

As for `C=C(C)c1cccc(C(C)(C)NC(=O)NCCN(CC)CC)c1`, the activation factor is 1.2.

On to `CCC(=O)N1c2ccccc2NC2=C(C(=O)CCC2)C1c1ccco1` (stereo not drawn), for which the activation factor is 1.

With `O=C(C1CCN(S(=O)(=O)c2ccc(Br)s2)CC1)N1CCN(C2CCCCC2)CC1`, the activation factor is 1.2.

Regarding `Cc1ccc(NC(=O)c2csc3c2CCCC3)cc1`, the activation factor is 0.9.

In the case of `CC(C)C(C)(C#N)NC(=O)CSc1nncn1-c1ccccc1` (stereo not drawn), the activation factor is 1.

`O=[N+]([O-])c1cc(S(=O)(=O)N2CCCC2)ccc1NN=C1CCCC1`: the activation factor is 0.9.

Take `CCOc1ccc(C(O)Cc2nc3ccccc3n2C)cc1` (stereo not drawn): the activation factor was 0.8.

In the case of `Cc1nc2sc(C(c3ccco3)N3CCOCC3)c(O)n2n1` (stereo not drawn), the activation factor was 0.9.

On to `COc1ccc(-c2nc3cnccn3c2NC(C)(C)CC(C)(C)C)cc1O`, for which the activation factor was 1.2.

For the compound `O=C(O)c1cccc(N=NN2CCCCCC2)c1`, the activation factor is 1.1.

On to `O=C1Nc2ccc([N+](=O)[O-])cc2C1=Nc1cccc(CO)c1`, for which the activation factor was 0.9.
